Screening data from PubChem BioAssay.
D1 PAM: Potentiators of Human D1 Dopamine Receptor: qHTS; D(1A) dopamine receptor (Homo sapiens), P21728; HEK293 TREx D1 cells, calcium flux, dopamine EC20 potentiation; potentiation, % at 10 µM; 360,000 compounds, 0.036% hits; AID 504651, 2011; in the data active = potentiation above about 30%
D1 antagonist: Antagonist of Human D 1 Dopamine Receptor: qHTS; D(1A) dopamine receptor (Homo sapiens), P21728; HEK293 TREx D1 cells, calcium flux, dopamine EC80; active compounds read low; activity change, negative = inhibition, % at 10 µM; 360,000 compounds, 3.2% hits; AID 504652, 2011; in the data active = activity change below about -30%
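Using tetracycline-induced force-coupled D1 Hek293 cells and a calcium dye, signals were followed for 180 s after compound, then for 180 s after EC80 dopamine, to detect inhibitors.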
TRHR PAM: qHTS for Small Molecule Agonists and Allosteric Enhancers of Human TRH Receptor: Primary Screen for Enhancers; Thyrotropin-releasing hormone receptor (Homo sapiens), P34981; TRHR cells, fluo-8 calcium fluorescence, EC20 TRH enhancement; enhancement, % at 2 µM; 360,000 compounds, 0.66% hits; in the data active = enhancement above about 30%
Target sequence (P34981 whole entry, looked up): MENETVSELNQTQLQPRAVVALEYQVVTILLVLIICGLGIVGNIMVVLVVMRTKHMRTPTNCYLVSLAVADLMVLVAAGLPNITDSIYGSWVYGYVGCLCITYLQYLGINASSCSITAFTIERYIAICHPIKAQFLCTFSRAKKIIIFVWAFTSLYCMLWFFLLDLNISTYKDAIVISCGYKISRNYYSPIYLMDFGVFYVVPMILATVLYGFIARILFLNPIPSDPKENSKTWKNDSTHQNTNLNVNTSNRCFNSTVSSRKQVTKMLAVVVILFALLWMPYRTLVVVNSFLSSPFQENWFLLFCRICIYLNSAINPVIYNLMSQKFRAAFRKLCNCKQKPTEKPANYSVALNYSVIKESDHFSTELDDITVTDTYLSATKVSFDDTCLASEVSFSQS
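TRHR-expressing cells loaded with fluo-8 calcium dye were read kinetically (ex 480/em 530) during compound addition, then stimulated with an EC20 of TRH (10 nM final). Enhancement of the Gq-mediated intracellular calcium response was scored.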
TRHR ag: qHTS for Small Molecule Agonists and Allosteric Enhancers of Human TRH Receptor: Primary Screen for Agonists. AID 493084, 2011. Thyrotropin-releasing hormone receptor (Homo sapiens), P34981. 360,000 compounds, 0.18% hits. activation, % at 2 µM. TRHR cells, calcium flux fluo-8, FDSS agonist mode
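Agonist-mode FDSS calcium read (Ex 480/Em 530, 1 s cycles) in 1536-well TRHR cells with fluo-8 dye, after 10-cycle baseline and 23 nL compound addition; TRH at EC20 (10 nM final) added afterwards for the enhancer phase.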
D1 ag: Allosteric Agonists of the Human D1 Dopamine Receptor: qHTS; activation, % at 2 µM; 360,000 compounds, 1% hits; D(1A) dopamine receptor (Homo sapiens), P21728; HEK293 T-REx D1 cells, calcium flux, agonist mode; AID 504660, 2011
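Inducible HEK293 T-REx D1 cells, force-coupled to calcium signalling, were plated at 4000 cells/well with tetracycline and held overnight at 30 C. After no-wash calcium dye loading, compound-evoked calcium rise over 180 s flagged agonists.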
Each line names hits and unclear results; the compound was inactive in the other large screens. Only some compounds are listed: those with a hit (about 4.7% of all), similar ones and a draw of the others. Rule as the data show it, unless noted: active = activation above about 30%; inactive = the rest.

CC(=O)Nc1ccc(Nc2nc(Cl)nc(Nc3ccc(NC(C)=O)cc3)n2)cc1	D1 antagonist -36.2
COc1ccc(Nc2cc(C(=O)NCCCN(C)C3CCCCC3)c3ccccc3n2)cc1	D1 antagonist -40.7, D1 ag 65.3
COc1ccc(S(=O)(=O)NCC(c2ccco2)S(=O)(=O)c2cccs2)cc1C (stereo not drawn)	none (no result: D1 antagonist)
COC(=O)CN(c1ccccc1C)S(C)(=O)=O	D1 antagonist -38
CC(C)N1CCc2c(sc(NC(=O)c3ccc(C(=O)c4ccccc4)cc3)c2C(N)=O)C1	none
COc1ccc(C(=O)Nc2ccc(NC(=O)c3cccs3)cn2)cc1	D1 antagonist -35
COC(=O)C(C)(C)ONC(=O)Nc1ccccc1[N+](=O)[O-]	TRHR PAM 31
CCOC(=O)c1c(S(=O)(=O)N2CCC(C(=O)N3CCN(c4cc(C)ccc4C)CC3)CC2)c(C)n(C)c1C	D1 antagonist -92
CC(C)(C)OC(=O)N1CCCN(C(=O)Nc2ccc(C(F)(F)F)cc2)CC1	D1 antagonist -31.2
C[C@H](NC(=O)c1nc[nH]c1C(=O)N[C@H](C)c1ccccc1)C(=O)OCc1ccccc1	D1 antagonist -33
CCn1nnc2cc(C(=O)Nc3cccc(Cl)c3C)ccc21	none
NC[C@H](Cc1ccccc1)NCCCCC1CCCCC1	none (no result: D1 antagonist)
Cc1ccccc1NC(=O)c1ccccc1NC(=O)c1cccs1	none
O=C(O)c1cccnc1C(=O)N1CCc2c([nH]c3ccccc23)C1C(F)(F)F (stereo not drawn)	none
CN(Cc1ccccc1)C(=O)c1c[nH]c2ccc(S(=O)(=O)Nc3ccccc3F)cc2c1=O	none
CN(C)c1ccc(CNC(=O)c2cccc(NC(=O)N3CCSc4ncccc43)c2)cc1	none
Cc1cc(C)c2c(=O)n(CC(=O)Nc3ccc(Br)c(C)c3)sc2n1	D1 antagonist -49
COc1ccc(CCNCc2c(C(=O)O)c(C)n(Cc3c(F)cccc3Cl)c2C)cc1OC	none
O=C(CCc1nnc2n(Cc3ccccc3Cl)c(=O)c3ccccc3n12)Nc1ccc(F)cc1	none
CCOc1ccc(S(=O)(=O)N2CCCC(C(=O)NCc3cccnc3)C2)cc1 (stereo not drawn)	D1 antagonist -31
O=C1c2ccccc2-c2onc3ccc(NCCCn4ccnc4)c1c23	TRHR ag 112, D1 ag 208
CN(CCCNC(=O)C1CCC(=O)N1Cc1ccccc1Cl)c1ccccc1 (stereo not drawn)	none
Cc1ccc(-c2csc(N3CCN(c4cc5c(cc4Cl)nc(C)n5CCN4CCCCC4)CC3)n2)cc1	D1 antagonist -39
CC(C)[C@H]1C(=O)Nc2ccccc2N1C(=O)N[C@@H](Cc1ccccc1)C(=O)N[C@H](Cc1ccccc1)C(=O)O	none
O=C(c1ccc(O)cc1)c1ccc(C(=O)c2ccc(O)cc2)cc1	D1 antagonist -79.8
CC(=O)c1ccc(NS(=O)(=O)c2ccc3[nH]c(=O)[nH]c3c2)cc1	none
CN(c1cccc(NS(=O)(=O)c2ccccc2)c1)S(C)(=O)=O	D1 antagonist -37
CN(CCc1nc2ccccc2[nH]1)Cc1nc(CC2CC2)no1	none
Cc1ccc2cccc(OCCCOc3ccccc3F)c2n1	D1 antagonist -49
CSc1nc(-c2ccco2)cc(C(F)(F)F)c1C#N	none
Clc1cccc(CSc2nnc(C3CCNCC3)o2)c1	none
CCOC(=O)Cc1csc(NC(=O)c2ccc(Br)s2)n1	D1 antagonist -36
Cn1c(COc2ccccc2O)[n+](C)c2ccccc21	none
O=C(N/N=C/c1cc2c3c(c1O)CCCN3CCC2)c1ccccc1O	D1 ag 31
Brc1ccccc1OCCCN1CCCCCC1	D1 antagonist -60
CC(C)CCn1c(N2CCOCC2)nc2c1c(=O)n(CC(N)=O)c(=O)n2C	D1 antagonist -58
O=C(/C=C/c1ccc2c(c1)OCO2)Nc1cc(S(=O)(=O)N2CCOCC2)ccc1N1CCOCC1	D1 antagonist -47
CCOC(=O)c1cccc(NC(=O)c2cc3cc4ccc(C)cc4nc3o2)c1	none
CCCNC(=O)c1c(NC(=O)c2ccccc2F)sc2c1CCCCC2	TRHR PAM 35
Cc1nn2cnc3sc4c(c3c2nc1=O)CCCC4	D1 antagonist -85.9
CC1=CC2=NC(=O)/C(=C\c3cc(C)n(-c4cccc(Cl)c4)c3C)C(=N)N2O1	none
OC(CN1CCCCC1)Cn1c2ccc(Cl)cc2c2cc(Cl)ccc21 (stereo not drawn)	D1 ag 35
CCC1CCCCN1S(=O)(=O)c1ccc(N2CCCCS2(=O)=O)cc1 (stereo not drawn)	none
Cc1ccc(-c2nc(CCNC(=O)C(=O)Nc3ccc(C)c(C)c3)cs2)cc1	none
COc1ccc(CNC(=O)CCSc2ccc(F)cc2)cc1OC	D1 antagonist -39.5
Cc1nc2sccn2c(=O)c1S(=O)(=O)NCc1ccc(F)cc1	none
CC(C)c1ccc2oc(-c3ccc(Cl)c(NC(=O)c4cccs4)c3)nc2c1	none
CCC(C)N(C(=O)COc1ccc(-c2nnco2)cc1)C1CCS(=O)(=O)C1 (stereo not drawn)	D1 antagonist -54
NC(=O)CC(NC(=O)Cc1cccc2ccccc12)c1ccc(NCc2ccc(F)cc2)c([N+](=O)[O-])c1 (stereo not drawn)	none
CCCN1CCN(CCCNC(=O)Cn2c(-c3cccs3)cc3ccccc32)CC1	none
O=S(=O)(NCC(c1ccco1)N1CCN(c2ccccc2F)CC1)c1ccc(F)cc1 (stereo not drawn)	none
Nc1nc(-c2ccc(-c3ccccc3)cc2)cs1	D1 antagonist -47
O=C(NCCS(=O)(=O)N1CCCC1)c1ccccc1	none
C[C@@H](NC(=O)c1nc[nH]c1C(=O)N[C@@H](Cc1ccccc1)C(=O)OCc1ccccc1)c1ccccc1	none
CSc1ncc(C(=O)NCc2ccc(F)cc2)c(-c2ccccc2)n1	none
CCOc1ccccc1CNCCN1CCOCC1	none
Cn1cc(S(=O)(=O)CC(=O)N2CCCc3ccccc32)c2ccccc21	D1 antagonist -84 (no result: D1 PAM)
C/C(=N\NC(=O)c1c(Cl)c(C)nn1C)c1cccc(NC(=O)C2CCCC2)c1	none
CCc1cccc(C)c1NC(=O)c1cc(S(=O)(=O)N2CCN(c3ccccc3)CC2)ccc1F	none
CCSc1ncc(Cl)c(C(=O)N(Cc2ccc(N(C)C)cc2)Cc2ccco2)n1	none
CCCCOc1ccc(C(=O)Nc2ccc(SC(F)F)cc2)cc1OC	none
Cc1ccc(S(=O)(=O)C(CNS(=O)(=O)c2ccc(F)c(C(F)(F)F)c2)c2ccco2)cc1 (stereo not drawn)	none (no result: D1 antagonist)
COc1ccc(NC(=O)c2c(C)oc3ccc(O)c(CN4CCN(Cc5ccccc5)CC4)c23)cc1	none
